NPC1 prom act = activators of NPC1 promoter; Huh7 NPC1 promoter luciferase reporter, 24 h; Potency, µM (doses to about 9.22 µM), actives largely listed as activators; actives 2.4% (n = 320,000); AID 485313; note: nearly all actives have a fitted effect of over 60% in size
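NPC1 promoter–luciferase Huh7 cells; 24 h compound; luminescence.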
FLuc counter = firefly luciferase modulation, counter-screen for miR-21 project. P08659. purified FLuc, Km substrates, luminescence inhibition. Potency, µM (series often up to 57.5 µM), hits mostly inhibitors. actives 6.9% (n = 360,000); note: nearly all actives have a fitted effect of over 55% in size
Target sequence (P08659 whole entry, looked up): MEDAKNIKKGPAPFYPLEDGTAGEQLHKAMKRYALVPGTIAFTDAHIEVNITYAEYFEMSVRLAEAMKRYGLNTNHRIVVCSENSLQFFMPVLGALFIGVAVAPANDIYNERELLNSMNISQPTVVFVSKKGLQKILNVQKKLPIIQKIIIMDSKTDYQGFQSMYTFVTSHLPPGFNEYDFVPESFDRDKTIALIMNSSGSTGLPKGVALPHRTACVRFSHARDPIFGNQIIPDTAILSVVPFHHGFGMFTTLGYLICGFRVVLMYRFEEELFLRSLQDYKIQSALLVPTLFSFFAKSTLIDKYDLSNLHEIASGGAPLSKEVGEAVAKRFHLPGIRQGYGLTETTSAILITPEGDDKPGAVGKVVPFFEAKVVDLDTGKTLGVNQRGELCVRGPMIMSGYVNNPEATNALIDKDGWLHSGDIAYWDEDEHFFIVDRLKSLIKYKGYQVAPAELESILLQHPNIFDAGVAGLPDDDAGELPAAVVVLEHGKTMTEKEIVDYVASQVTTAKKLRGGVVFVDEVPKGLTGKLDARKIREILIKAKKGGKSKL
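Biochemical qHTS of compounds, final roughly 60 µM downward over six points, against 10 nM purified firefly luciferase using Km concentrations of substrates (10 uM D-luciferin, 10 uM ATP) in Tris acetate pH 7.5 buffer; luminescence output.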
SMN2 splice enh = increases expression of the SMN2 splice variant; HEK293 SMN2-luciferase splicing reporter, luminescence, 30-36 h; Potency, µM (series often up to 46.1 µM), actives largely listed as activators; actives 2.8% (n = 210,000); AID 1458; note: nearly all actives have a fitted effect of over 55% in size
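qHTS luciferase splicing reporter: luminescence rises when SMN2 exon 7 is included in transfected HEK293 cells. Compound exposure lasted 30-36 h at 37C, with 4.5 mM final sodium butyrate as control, followed by a ONE-Glo read.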
ELG1 genotoxic = genotoxicity induction in ELG1-luciferase HEK293T cells; HEK293T ELG1-luciferase reporter, luminescence, 16 h; Potency, µM (highest dose often 46 µM), usual class: activators; actives 1.3% (n = 330,000); note: nearly all actives have a fitted effect of over 60% in size
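Quantitative HTS format in 1536-well plates. HEK293T ELG1-luciferase reporter cells receive test compound and are incubated 16 hr at 37 °C, 5% CO2; ONE-Glo added, 30 min room temperature, then luminescence read.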
Rab9 promoter act = activators of Rab9 promoter | actives 2.8% (n = 320,000) | Potency, µM (top dose mostly 9.22 µM), most hits filed as activators | AID 485297 | Huh7 Rab9 promoter-luciferase reporter, luminescence, 24 h; note: nearly all actives have a fitted effect of over 60% in size
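Cells were plated at 1500 per well in reduced-serum medium with 10% FBS and left 2 h. Compound in DMSO was then added for 24 h at 37 °C. Reporter signal was read by luminescence after 10 min with luciferase detection reagent.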
ELG1 DNA repair = inhibitors of ELG1-dependent DNA repair in HEK293T cells | HEK293T ELG1-luciferase reporter, luminescence, 16 h; DNA damage induced by 5-fluorouridine | Potency, µM (doses to about 46.1 µM), usual class: inhibitors | actives 2.3% (n = 330,000); note: nearly all actives have a fitted effect of over 55% in size
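5-Fluorouridine DNA damage + compound/DMSO, 2,000 cells/well, 16 h, 37 °C/5% CO2. ONE-Glo, 30 min RT, luminescence. Readout = decrease in reporter signal.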
Each line names hits and unclear results; the compound was inactive in the other large screens. Most compounds without a hit are left out; they make up all but 9.3% or so of the library. Calls come from the whole dose curve; as a rule, active = well fitted curve in the direction sought with a large enough effect; inconclusive = small, poorly fitted or top-dose-only effect, or another doubt; inactive = no such curve, though single readings can be large; an effect the other way counts as inactive or inconclusive.

COCCN(CCOC)c1nc(-c2ccccc2)nc2ccccc12	ELG1 DNA repair 26µM (no result: SMN2 splice enh)
O=C(COc1ccccc1Cl)c1ccc[nH]1	FLuc counter inconclusive, SMN2 splice enh inconclusive, ELG1 genotoxic inconclusive, Rab9 promoter act inconclusive, ELG1 DNA repair inconclusive
Cc1ccc(NC(=O)C2=C(O)c3ccccc3N(C)S2(=O)=O)cc1	FLuc counter 15.1µM, ELG1 DNA repair inconclusive
COc1ccccc1N1CCN(C(=O)/C=C/c2ccccc2)CC1	none
O=C(Oc1ccc2ccc(O)cc2c1)C1CCCCC1	FLuc counter 17µM
CC(C)(C)N(Cc1ccccc1)C(=O)COC(=O)CNC(=O)c1ccco1	none (no result: SMN2 splice enh)
CCOC(=O)C(Sc1nnc(-c2ccncc2)o1)C(C)=O (centres undefined)	none
N#C/C(=N\Nc1ccc([N+](=O)[O-])cc1)C(=N)N1CCOCC1	NPC1 prom act inconclusive, FLuc counter inconclusive, ELG1 genotoxic inconclusive, Rab9 promoter act 2.8µM, ELG1 DNA repair inconclusive (no result: SMN2 splice enh)
CCNC(=S)NNC(=O)c1cc(C)nc2ccccc12	none
O=C1C(C=NCc2ccncc2)=C(O)c2ccccc21	none
O=C(NC(=S)Nc1ccccc1N1CCCCC1)c1ccco1	ELG1 DNA repair inconclusive
O=C(CSc1nnc(-c2ccccc2)o1)N1CCCCC1	NPC1 prom act 2.8µM, FLuc counter 15µM, ELG1 genotoxic inconclusive, Rab9 promoter act 2.5µM, ELG1 DNA repair inconclusive (no result: SMN2 splice enh)
O=C(O)c1ccc(NC(=O)c2ccc3c(c2)C(=O)N(CC2CCCO2)C3=O)cc1 (centres undefined)	FLuc counter inconclusive (no result: SMN2 splice enh)
CCOC(=O)c1c(C)nc2sc3c(c2c1-c1ccc(OC)cc1)NC(c1ccccc1)NC3=O (centres undefined)	ELG1 DNA repair 16.4µM
CCOC(=O)CNC(=O)CSc1nnc(NC(=O)c2ccc3c(c2)OCO3)s1	NPC1 prom act 3.5µM, FLuc counter 0.95µM, ELG1 genotoxic 3.3µM, Rab9 promoter act 3.2µM, ELG1 DNA repair inconclusive (no result: SMN2 splice enh)
O=C(OCc1ccc2c(c1)OCO2)c1cccc(S(=O)(=O)N2CCCCC2)c1	none
O=C(NCCOc1ccccc1)C1CCCCC1	NPC1 prom act inconclusive, FLuc counter inconclusive, SMN2 splice enh 20µM, ELG1 genotoxic inconclusive, Rab9 promoter act 3.2µM, ELG1 DNA repair inconclusive
c1ccc(SCCc2ccncc2)cc1	ELG1 DNA repair inconclusive
O=C(Nc1ccccc1)Nc1sccc1-c1nc2ccccc2s1	FLuc counter 15µM (no result: SMN2 splice enh)
Cc1ccnc(NC(=O)c2ccc(OCC3CCCO3)cc2)c1 (centres undefined)	NPC1 prom act 0.282µM, FLuc counter 0.953µM, ELG1 genotoxic inconclusive, Rab9 promoter act 0.126µM, ELG1 DNA repair inconclusive (no result: SMN2 splice enh)
COC(=O)CN(C)C(=O)c1ccc(OC)c(OC2CCN(C(C)C)CC2)c1	none (no result: SMN2 splice enh)
CC(c1ccccc1)N1C(=O)OC(C)(C)C1(C)O (centres undefined)	none (no result: SMN2 splice enh)
COc1ccccc1C(=O)Nc1cccc(NC(=O)c2ccccc2C)c1	FLuc counter inconclusive, ELG1 DNA repair inconclusive (no result: SMN2 splice enh)
Cc1ccc(NC(=O)c2ccc(C)cc2)cc1	NPC1 prom act 0.447µM, FLuc counter 0.849µM, ELG1 genotoxic inconclusive, Rab9 promoter act 0.251µM, ELG1 DNA repair inconclusive (no result: SMN2 splice enh)
Cc1occc1C(=O)Nc1cccc(C(=O)O)c1	NPC1 prom act 2.2µM, FLuc counter 9.5µM, SMN2 splice enh inconclusive, ELG1 genotoxic inconclusive, Rab9 promoter act 2.8µM, ELG1 DNA repair inconclusive
CC(C)NC(=O)c1[nH]nc2c1CCc1ccccc1-2	NPC1 prom act inconclusive, FLuc counter 19µM, ELG1 genotoxic inconclusive, Rab9 promoter act 3.5µM, ELG1 DNA repair inconclusive (no result: SMN2 splice enh)
Cc1cnn(-c2cc(N/N=C/c3cccc(F)c3)ncn2)c1	none
C=CCc1cccc(C=Nc2cccn3cc(-c4ccccc4)nc23)c1O	NPC1 prom act inconclusive, SMN2 splice enh 25µM, ELG1 genotoxic inconclusive, Rab9 promoter act inconclusive, ELG1 DNA repair inconclusive
Cc1ccc(C(=O)NCc2ccncc2)cc1S(=O)(=O)Nc1cccc(C)c1C	none (no result: SMN2 splice enh)

Screening data as filed in PubChem BioAssay.
